Laboratory results published in PubChem BioAssay (NCI).
“And” between values parts separate entries of the source, which are not always exact repeats. Equal values may be shown once. This is part of a sample that, as a whole, favours compounds with a hit. Of some 79,000 tested, about 15% had one in any assay. The source holds several records for some structures; these can differ, active in one and inactive in another. The source made the active and inactive calls. Cut-off read from the data, not from the text of the source: active = growth inhibition above about 70%; inactive = the rest.

Legend:
[1] = NCI Yeast Anticancer Drug Screen. Data for the rad50 strain (AID 155);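 note: 0% = growth of vehicle-only cultures of the same strain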; conditions: S. cerevisiae rad50 strain growth inhibition, stronger effect = higher value
In short: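 Cells are treated with compound, grown, and their growth is then scored against vehicle-only cultures of the same repair-deficient yeast strain.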

[2] = NCI Yeast Anticancer Drug Screen. Data for the mec2-1 strain (AID 157); conditions: S. cerevisiae mec2-1 strain, stronger effect = higher value
In short: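 Cells of the genetically defined mec2-1 yeast strain are incubated with test compound. Inhibition of growth is calculated against vehicle-treated controls.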

[3] = NCI Yeast Anticancer Drug Screen. Data for the sgs1 mgt1 strain (AID 161);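 note: 0% = growth of cultures given vehicle only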; conditions: S. cerevisiae sgs1 mgt1 strain, stronger effect = higher value
In short: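 Test agents were incubated with a DNA-repair-mutant yeast strain. Growth was then read and compared against vehicle-treated controls.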

[4] = NCI Yeast Anticancer Drug Screen. Data for the cln2 rad14 strain (AID 165);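 note: 0% = growth equal to vehicle treated cultures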; conditions: S. cerevisiae cln2 rad14 strain, stronger effect = higher value
In short: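 The screen exposed genetically defined yeast (cln2 rad14) to test compounds and scored growth inhibition relative to vehicle-treated controls.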

[5] = NCI Yeast Anticancer Drug Screen. Data for the bub3 strain (AID 167); conditions: S. cerevisiae bub3 mutant strain, stronger effect = higher value
In short: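 Part of a panel of yeast mutants defective in DNA damage repair or cell cycle regulation. Each strain is grown with compound, and inhibition is calculated relative to solvent-treated cultures.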

[6] = NCI Yeast Anticancer Drug Screen. Data for the mlh1 rad18 strain (AID 175); conditions: S. cerevisiae mlh1 rad18 strain growth inhibition, stronger effect = higher value
In short: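 Compound-treated yeast growth, normalised to vehicle controls. Strain bears defined DNA repair mutations.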

[7] = at 5.0 µM (retest, dose inferred, filed as 0.5)
[8] = at 50.0 µM (retest, dose inferred, filed as 5.0)

Measured: growth inhibition

COC(=O)C#CC(=O)OC
inactive: [1]; [7] 14% | [1]; at 50.0 µM 32% and -2.9% | [2]; [7] 14% | [3]; [7] -15% | [3]; at 50.0 µM 7.05% and 45% | [4]; [7] 21% | [4]; at 50.0 µM 17.9% and 9.6% | [5]; [7] -18% | [6]; [7] -2% | [6]; at 50.0 µM 21.8% and 49.8%
9.8% (inactive) and 77.9% (active): [2]; at 50.0 µM
0.8% (inactive) and 74% (active): [5]; at 50.0 µM
active: [1]; [8] 96% | [2]; [8] 99% | [3]; [8] 84% | [4]; [8] 96% | [5]; [8] 99% | [6]; [8] 98%

CCN(CC)C(=S)Sc1nc2ccccc2s1
active: [1]; [8] 88% | [2]; [8] 87% | [3]; [8] 95% | [5]; [8] 91%
inactive: [1]; [7] -3% | [1]; at 50.0 µM 34.2% | [2]; [7] -2% | [2]; at 50.0 µM -12.1% | [3]; [7] 0% | [3]; at 50.0 µM 16.7% | [4]; [7] -7% | [4]; [8] 13% | [4]; at 50.0 µM -54.5% | [5]; [7] 24% | [5]; at 50.0 µM 68.1% | [6]; [7] 5% | [6]; [8] 63% | [6]; at 50.0 µM 18.4%

Cc1cccc2c1Oc1cc(Cl)ccc1C2NC(=O)CCN1CCCCC1 (stereo unspecified)
inactive: [1]; [7] -22% | [1]; [8] 24% | [2]; [7] -12% | [2]; [8] 3% | [2]; at 50.0 µM 25.9% | [3]; [7] -6% | [3]; [8] 21% | [4]; [7] 27% | [4]; [8] 26% | [4]; at 50.0 µM 65.7% | [5]; [7] 16% | [5]; [8] 20% | [5]; at 50.0 µM -14.7% | [6]; [7] 14% | [6]; [8] 57% | [6]; at 50.0 µM 69.1%
active: [1]; at 50.0 µM 85.2% | [3]; at 50.0 µM 86.3%

O=C(C(c1ccccc1)c1ccccc1)C(c1ccccc1)c1ccccc1
inactive: [1]; [7] 0% | [1]; [8] -12% | [1]; at 50.0 µM 25% | [2]; [7] -6% | [2]; [8] -13% | [2]; at 50.0 µM 0.85% | [3]; [7] -1% | [3]; [8] -18% | [3]; at 50.0 µM 4.8% | [4]; [7] 2% | [4]; [8] -30% | [4]; at 50.0 µM 43.9% | [5]; [7] 0% | [5]; [8] 28% | [5]; at 50.0 µM -6.25% | [6]; [7] 0% | [6]; [8] -4% | [6]; at 50.0 µM 1.55%

C=C1C(=O)C23OC2C1CCC(=O)C1(C)CC[C@H](OC(C)=O)C(C)(C)[C@H]1CC3=O (stereo partly specified)
inactive: [1]; [8] -2% | [2]; [8] 1% | [3]; [8] 0% | [4]; [8] -1% | [5]; [8] -1% | [6]; [8] -1%
active: [1]; [7] 96% | [1]; at 50.0 µM 99.2% | [2]; [7] 98% | [2]; at 50.0 µM 99.5% | [3]; [7] 98% | [3]; at 50.0 µM 99.5% | [4]; [7] 95% | [4]; at 50.0 µM 99% | [5]; [7] 98% | [5]; at 50.0 µM 99% | [6]; [7] 98% | [6]; at 50.0 µM 99.2%

NC(=O)SCC(=O)NNc1ccccc1
active: [3]; at 50.0 µM 87.8% | [4]; at 50.0 µM 82.2% | [5]; [8] 88% | [5]; at 50.0 µM 86% | [6]; [8] 81%
51.5% (inactive) and 88.9% (active): [6]; at 50.0 µM
48.1% (inactive) and 88.1% (active): [1]; at 50.0 µM
inactive: [1]; [7] 16% | [1]; [8] 54% | [2]; [7] 1% | [2]; [8] 40% | [2]; at 50.0 µM 13.3% and 39.9% | [3]; [7] 5% | [3]; [8] 41% | [4]; [7] 11% | [4]; [8] 60% | [5]; [7] 13% | [6]; [7] 14%

O=C(/C=C/c1ccc(Cl)cc1)NC1C=Nc2ccc([N+](=O)[O-])cc2NC1=O (stereo unspecified)
active: [1]; [8] 94% | [1]; at 50.0 µM 95.8% | [2]; [8] 93% | [2]; at 50.0 µM 96.5% | [3]; [8] 93% | [3]; at 50.0 µM 96.6% | [4]; [8] 93% | [4]; at 50.0 µM 92.5% | [5]; [8] 92% | [5]; at 50.0 µM 92.3% | [6]; [8] 88% | [6]; at 50.0 µM 97.2%
inactive: [1]; [7] 32% | [2]; [7] -27% | [3]; [7] 29% | [4]; [7] 13% | [5]; [7] 0% | [6]; [7] 13%
